This is a sample that favours compounds with a hit; in the whole collection about 3.5% have one here.
MITF inh: MITF inhibitors, primary screen, biochemical, AlphaScreen, human; Microphthalmia-associated transcription factor (Homo sapiens), O75030; AlphaScreen MITF homodimerization, bead proximity signal; inhibition, % at 2.6 µM; hit rate 0.91% among 650,000; AID 1259374, 2018; in the data active = inhibition above about 50%;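 also: 0% = vehicle wells with protein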
Target sequence (O75030 whole entry, looked up): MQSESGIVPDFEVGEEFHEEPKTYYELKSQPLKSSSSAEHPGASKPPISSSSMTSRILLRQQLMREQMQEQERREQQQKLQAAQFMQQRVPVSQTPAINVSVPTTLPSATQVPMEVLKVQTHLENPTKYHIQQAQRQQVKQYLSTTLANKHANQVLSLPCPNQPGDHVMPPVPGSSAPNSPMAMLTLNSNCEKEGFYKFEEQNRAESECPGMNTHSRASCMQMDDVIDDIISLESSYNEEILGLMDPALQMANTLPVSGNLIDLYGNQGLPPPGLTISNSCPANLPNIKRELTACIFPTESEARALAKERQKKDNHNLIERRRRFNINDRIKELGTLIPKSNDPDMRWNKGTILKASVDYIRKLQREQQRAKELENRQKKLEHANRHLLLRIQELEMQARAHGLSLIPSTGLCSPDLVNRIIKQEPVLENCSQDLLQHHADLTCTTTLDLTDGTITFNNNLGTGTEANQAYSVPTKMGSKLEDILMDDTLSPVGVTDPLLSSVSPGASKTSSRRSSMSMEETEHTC
TEAD-YAP inh: TEAD-YAP interaction inhibition, primary screen, TEAD-YAP interaction inhibitor project, luminescence, HEK-TIYL cells | hit rate 1.4% among 640,000 | TEAD-Gal4/YAP UAS-luciferase luminescence | inhibition, % at 9.12 µM | AID 1259422, 2018; in the data active = inhibition above about 32%;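 also: 0% = median of test compound wells and 100% = reference inhibitor wells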
GPR151 ag: activators of human GPR151, primary screen, cell-based, PathHunter beta-arrestin, luminescence; hit rate 1% among 650,000; activation, % at 11.2 µM; PathHunter beta-arrestin GPR151 cells; in the data active = activation above about 4.9%;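 also: 0% = median of compound wells and 100% = cells with positive control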
FBW7 act: FBW7 E3 ligase activators, primary screen, biochemical, AlphaScreen, human. AlphaScreen FBW7–phospho-cyclin E peptide binding, activator screen. normalized activity (activation), % at 26.1 µM. hit rate 0.13% among 650,000. AID 1259310, 2017; in the data active = normalized activity above about 1.9%;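 also: purified mutant Fbw7 with reduced substrate affinity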
Active calls of the source: *.

SMILES	MITF inh	TEAD-YAP inh	GPR151 ag	FBW7 act
COc1ccc(-c2cc3cccc(OC)c3oc2=O)cc1	-18	71*	-7	0
Oc1cccc(-c2cnc3c(N4CCOCC4)nccn23)c1	10	80*	0	-1
c1ccc(C2CCC(=NNc3nc4ccccc4[nH]3)CC2)cc1 (stereo unspecified)	6	33*	-1	0
CC(=O)N(C1=C(N(C)C)C(=O)c2ccccc2C1=O)c1cccc(F)c1	13	95*	-7	-1
C=CCOC(=O)c1sc(NC(=O)/C=C/c2ccco2)nc1C	-10	-16	1	0
N#Cc1c(SCC(=O)c2ccc(Br)cc2)nc2c(c1-c1ccccc1)CC/C2=C/c1ccccc1	15	-5	-1	1
Fc1ccc(CN2CCC(N3CCCCC3)CC2)cc1	45	10	0	0
CC1Cc2ccccc2N1C(=O)CCNS(=O)(=O)c1cc(Br)cnc1N (stereo unspecified)	21	-8	-2	0
Cc1ccc(-n2c(SCc3cccc(C)c3)nc3[nH]ncc3c2=O)cc1	19	4	0	1
COC(=O)c1cc(CNC(=O)c2cccc3c(C)c(C)[nH]c23)cc(NC(=O)c2ccco2)c1	46	-12	1	0
c1cncc(Nc2nc3ncnc(Nc4ccc(N5CCOCC5)cc4)c3[nH]2)c1	3	25	-2	0
CCC(Sc1nncn2c1cc1oc(C)cc12)C(=O)N1CCOCC1 (stereo unspecified)	11	-10	-1	0
Cc1ccc(NC(=O)CN(c2cccc(F)c2)S(C)(=O)=O)cc1C	4	2	1	0
Cc1nn(C)c(C)c1-c1nc(Nc2ccccc2)c2ncn(-c3ccsc3)c2n1	11	-35	2	0
O=C(c1cc2c(s1)CCC2)N1CCC(c2ccncc2)CC1	17	33*	-1	0
C/C(N)=C(/C#N)C(=O)CSc1ccc(C)c(C)c1	-3	36*	-1	0
CN1CCN(C/C=C/c2ccc(N(C)C)cc2)CC1	68*	6	0	0
O=C(CC(NCc1ccco1)C(=O)O)Nc1ccc(Oc2ccccc2)cc1 (stereo unspecified)	6	-2	1	0
O=C(Nc1ccc(N2CCCCC2)cc1)c1ccc(Br)o1	25	49*	-8	0
COc1cc(NC(=O)c2cccc(-c3cccc(N)c3)n2)cc(OC)c1OC	-1	34*	3	0
O=C(NCc1ccccc1)c1ccc2cncc(-c3ccccc3)c2n1	60*	66*	-1	0
CN(C)S(=O)(=O)c1cccc(NC(=O)COc2ccc([N+](=O)[O-])c3cccnc23)c1	7	-2	-1	0
[O-]/[N+](=C\c1ccc(F)cc1)c1ccccc1	-1	6	-1	0
CC(=O)Nc1ccc(Nc2ccnc(-c3c(C)nn(C)c3C)n2)cc1	-1	54*	4	0
COC(=O)c1ccc(C)c(NS(=O)(=O)c2ccc(F)cc2)c1	-1	-4	-2	0
SMILES	MITF inh	TEAD-YAP inh	GPR151 ag	FBW7 act
CCCCCCC1(O)C(C)C(c2ccc(N(C)C)cc2)NC(c2ccc(N(C)C)cc2)C1C (stereo unspecified)	61*	-11	0	-1
Cc1cc2ncn(S(=O)(=O)c3ccc(S(N)(=O)=O)cc3)c2cc1C	19	-2	-1	0
COc1cccc(-c2cn3nc(C)c(C)nc3n2)c1	7	-2	-7	0
COc1ccc(N(C)S(=O)(=O)c2cc(Br)cc3c2N(C(C)=O)CC3)c(OC)c1	-8	56*	-1	0
COc1ccccc1/C=C/C(=O)c1c(C)cc(C)[nH]c1=O	-2	37*	-1	0
Cc1cccc(OC(=O)c2nc(S(C)(=O)=O)ncc2Cl)c1C	15	56*	0	0
O=C(Nc1sc2c(c1C(=O)O)CCCCC2)c1cccs1	0	42*	-8	0
Cc1ccc(S(=O)(=O)N2CCN(c3nnnn3-c3ccccc3)CC2)cc1Cl	-9	-2	1	2.2*
CCN(Cc1ccncc1)C1CCN(c2ccc(CC(=O)NCc3ccccc3)cc2)CC1	15	41*	-1	0
C=CCN1/C(=C/C(=C/c2sc3ccccc3[n+]2CC=C)CC)Sc2ccccc21	52*	83*	4	0
CCOc1cc(/C=N/N=C(N)N)ccc1OCc1ccccc1	6	40*	1	0
CCOc1ccc(-c2noc(CCC(=O)O)n2)cc1	-18	50*	0	0
Cc1cnc(CNc2ccc(S(C)(=O)=O)cc2F)cn1	0	-8	0	0
COc1ccccc1C(NC(=O)c1cnccn1)c1nccn1C (stereo unspecified)	10	1	0	1
O=[N+]([O-])c1cc(Br)c(Nc2ccccc2)c([N+](=O)[O-])c1	13	40*	2	0
NC(=O)Nc1ccc(C(=O)OCC(=O)NC2CCCCC2)cc1	6	34*	-1	0
CC(=O)NC(c1ccccc1Cl)c1cc([N+](=O)[O-])c2cccnc2c1O (stereo unspecified)	90*	4	-1	-1
COC(=O)Nc1nc2ccc(C(=O)c3cccs3)cc2[nH]1	7	56*	-1	0
O=C(C1CCC1)N(CC1CCCO1)c1nc2ccc(F)cc2s1 (stereo unspecified)	10	-50	-4	0
COc1ccc(-c2nc(NCCO)c3ncn(-c4ccsc4)c3n2)cc1	3	61*	1	0
COc1ccc(O)c(/C=N/NC(=O)CNc2ccc3ccccc3c2)c1	5	11	1	0
COc1ccc(C(=O)c2snc(NCc3ccccc3)c2N)cc1	5	-21	1	0
O=C(N/N=C/c1cc(Cl)ccc1O)c1cncc(Br)c1	63*	7	0	0
O=C(N/N=C/c1cccc2ccccc12)c1ccncc1	2	5	2	0
Cc1cc2nc3c(=O)[nH]c(=O)[nH]c3nc2cc1N	-1	8	0	0
SMILES	MITF inh	TEAD-YAP inh	GPR151 ag	FBW7 act
CC(C)(C)c1cc[n+](-c2[nH]c(=O)sc2C=O)cc1	18	-12	1	0
Cc1ccc(C)c(-c2nc3cc(N)ccc3o2)c1	6	37*	0	0
C=CCN(c1ccccc1Cl)S(=O)(=O)c1cccc(C(=O)O)c1	8	10	0	0
CCOC(=O)C(N)CSC1CC(=O)N(c2ccc(OC)cc2)C1=O (stereo unspecified)	3	-9	0	0
O=C(CSc1n[nH]c(-c2ccccc2)n1)Nc1cccc2ccccc12	-2	53*	1	0
CCN(CC)c1cc(-c2ccccn2)nc(-c2ccccc2)n1	-9	6	-2	0
Cc1ccc(/C=C(/C#N)c2ccc3c(c2)OCO3)cc1[N+](=O)[O-]	5	-2	-1	0

From PubChem BioAssay
